The results in this text go back to PubChem BioAssay (Tox21).

A short description of experiment [1]: qHTS assay to identify small molecule antagonists of the sonic hedgehog signaling (Shh) pathway (AID 1259369; calls by dose curve; further: nearly all actives have a fitted effect of over 45% in size). Put shortly:
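3T3Gli1-Luc, conditioned-medium-stimulated, 24hr cpd, 37C/5% CO2; Gli1-driven firefly Luc luminescence after 30min RT with luciferase reagent. Cells plated 4hr before cpd.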
Background: In qHTS, concentration-response curves come from the screen itself.

Experiment [2] has as its target Estrogen receptor beta (Homo sapiens) (UniProt Q92731). Nature of the experiment: qHTS assay to identify small molecule agonists of the estrogen receptor beta (ER-beta) signaling pathway (AID 1259377; active means well fitted activation curve with a large enough effect in the signal ratio in the repeat runs, not every such curve was filed as active; the % refers to the signal ratio). Put shortly: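 HEK293T ER-beta-UAS-bla; 2% charcoal-stripped FBS; cells pre-incubated 6 hr, compound 16 hr, 37C/5% CO2; LiveBLAzer B/G FRET substrate 2 h RT; fluorescence intensity read.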

Experiment [3] shares this target. In words: qHTS assay to identify small molecule antagonists of the estrogen receptor beta (ER-beta) signaling pathway (AID 1259378; active means well fitted inhibition curve with a large enough effect in the signal ratio in the repeat runs, not every such curve was filed as active; the % refers to the signal ratio). An outline of the steps:
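ER-beta-UAS-bla HEK293T cells in 2% charcoal-stripped FBS medium treated with compound plus 1nM final 17-beta-estradiol for 16 hr at 37C. Beta-lactamase reporter read by FRET substrate fluorescence after 2 hours at room temperature.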

The nature of experiment [4]: qHTS assay to identify small molecule agonists of the androgen receptor (AR) signaling pathway in the presence of an antagonist - cell viability counter screen (AID 1259379).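 Further: MDA-kb2 human breast cancer cells carrying an MMTV luciferase reporter; series mostly up to about 92 µM; nearly all actives have a fitted effect of over 25% in size.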 Put shortly:
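Cells: MDA-kb2 (MMTV-luc, AR and GR elements), 3,000/well, 5 hr settle. Added: nilutamide 3.0uM final, then compounds (15 conc.). Incubation: 16 hr, 37C, no CO2. Read-out: CellTiter-Fluor, 1 hr, fluorescence.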

The nature of experiment [5]: qHTS assay to identify small molecule agonists of the estrogen receptor beta (ER-beta) signaling pathway - cell viability counter screen (AID 1259380). Further: nearly all actives have a fitted effect of over 30% in size. Put shortly:
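HEK293T ER-beta-UAS-bla; 2% CS-FBS; 6 hr pre-plate, 16 hr cpd at 37C/5% CO2; LiveBLAzer read first, then CellTiter-Glo 30 min RT, luminescence.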

A short description of experiment [6]: qHTS assay to identify small molecule antagonists of the estrogen receptor beta (ER-beta) signaling pathway - cell viability counter screen (AID 1259382). Further: series mostly up to about 92 µM; nearly all actives have a fitted effect of over 55% in size. Put shortly: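 Cells: ER-beta-UAS-bla HEK293T, 2,000/well, 2% CS-FBS, 6 hr settle. Cpd + E2 (1nM final), 16 hr, 37C/5% CO2. Bla FRET substrate 2 hr RT, then CellTiter-Glo 30 min RT, luminescence.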
Experiment [7] in a line: qHTS assay to identify small molecule agonists or antagonists of the thyroid stimulating hormone receptor (TSHR) signaling pathway - wild type cell line counter screen (AID 1259384; calls by dose curve). An outline of the steps: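 Wild-type Hek293 cells, 800/well, 18 h at 37C, then compound with Ro20-1724 for 30 min RT. cAMP by HTRF (cAMP-d2/anti-cAMP cryptate), 1 h RT, fluorescence read. 15 concentrations, triplicates.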

Experiment [8] addresses Thyrotropin receptor (Homo sapiens) (UniProt P16473). In words: qHTS assay to identify small molecule antagonists of the thyroid stimulating hormone receptor (TSHR) signaling pathway (AID 1259385; calls by dose curve; further: nearly all actives have a fitted effect of over 20% in size). An outline of the steps:
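TSHR-HEK293 cells (800/well) plated 18 h, then compounds with Ro20-1724 and TSH at 1.5 ng/mL final, 30 min at room temperature. cAMP quantified by HTRF (cAMP-d2/anti-cAMP-cryptate, 1 h); 15 concentrations in triplicate.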

Experiment [9] in a line: qHTS assay to identify small molecule agonists of the estrogen receptor alpha (ER-alpha) signaling pathway in the presence of an antagonist - cell viability counter screen (AID 1259386).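 Further: series mostly up to about 92 µM; cells exposed to compounds for 22 h at 37 °C before the viability read; nearly all actives have a fitted effect of over 30% in size.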 An outline of the steps: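 VM7Luc4E2, stripped-serum pre-culture 5 d; 24hr plating; +ICI-182,780 10.0nM final; cpds 15 conc, 22hr, 37C/5% CO2; CellTiter-Fluor added at 21hr, fluorescence 1hr later.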

The target of experiment [10] is Progesterone receptor (Homo sapiens) (UniProt P06401). In words: qHTS assay to identify small molecule agonists of the progesterone receptor (PR) signaling pathway (AID 1346784; calls by dose curve; further: nearly all actives have a fitted effect of over 30% in size). An outline of the steps:
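Beta-lactamase reporter read-out: after 16 hr compound treatment at 37C and a further 2 hr at room temperature with LiveBLAzer B/G FRET substrate, fluorescence was measured in PR-UAS-bla HEK 293T cells grown in 2% charcoal-stripped serum.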

The target is the same in experiment [11]. Nature of the experiment: qHTS assay to identify small molecule antagonists of the progesterone receptor (PR) signaling pathway (AID 1346795; active means well fitted inhibition curve with a large enough effect in the signal ratio in the repeat runs, not every such curve was filed as active; the % refers to the signal ratio; further: potency means the concentration at half of the fitted maximal effect). Put shortly: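 Read-out is fluorescence from the LiveBLAzer B/G FRET substrate, cleaved by a UAS-controlled beta-lactamase in PR-UAS-bla HEK293T cells after 16 hr exposure to compound plus 1 nM promegestone (final), followed by 2 hr at room temperature.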

A short description of experiment [12]: qHTS assay to identify small molecule antagonists of the progesterone receptor (PR) signaling pathway - cell viability counter screen (AID 1346798).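 Further: HEK293T PR-UAS-bla cells stimulated with the agonist R5020; series mostly up to about 92 µM; nearly all actives have a fitted effect of over 50% in size.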 Put shortly:
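HEK293T PR-UAS-bla, 2% charcoal-stripped FBS; 4 hr pre-plate; cpd + R5020, 16 h 37C; LiveBLAzer read first; then CellTiter-Glo 30 min RT, luminescence.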

The nature of experiment [13]: qHTS assay to identify small molecule agonists of the progesterone receptor (PR) signaling pathway - cell viability counter screen (AID 1346799; calls by dose curve; further: nearly all actives have a fitted effect of over 45% in size). An outline of the steps: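 Luminescence from CellTiter-Glo, added after the beta-lactamase FRET read in the same wells, gave cytotoxicity in PR-UAS-bla HEK293T cells treated with compounds for 16 hr at 37C.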
The nature of experiment [14]: qHTS assay to identify small molecule antagonists of the TGF-beta/Smad signaling pathway - cell viability counter screen (AID 1346824). Further: nearly all actives have a fitted effect of over 50% in size. Put shortly:
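SBE-bla HEK 293T cells, incubated overnight, then compound plus 0.25 ng/mL TGF-beta1 (stock added) for 5 hr at 37 C. Viability was read in the same wells by CellTiter-Glo luminescence after 30 min at room temperature.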

Experiment [15] is described as follows: qHTS assay to identify small molecule agonists of the TGF-beta/Smad signaling pathway (AID 1346859; active means well fitted activation curve with a large enough effect in the signal ratio in the repeat runs, not every such curve was filed as active; the % refers to the signal ratio; further: series mostly up to about 77 µM). An outline of the steps: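 SBE-bla HEK 293T, 4,000 cells/well, plated o/n; cpd in DMSO, 5 hr, 37 C/5% CO2; B/G FRET substrate 2 hr RT; ex 405, em 460/530 nm.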
The target in experiment [16] is Thyrotropin-releasing hormone receptor (Homo sapiens) (UniProt P34981). In words: qHTS assay to identify small molecule antagonists of the thyrotropin-releasing hormone receptor (TRHR) signaling pathway (AID 1346877; active means well fitted inhibition curve with a large enough effect in the repeat runs, not every such curve was filed as active; further: series mostly up to about 51 µM). An outline of the steps: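 Intracellular calcium fluorescence, read kinetically every second over 3 min, reports TRH-evoked signalling in HEK293 cells carrying TRHR. Test compounds were added 5 min ahead of a 1 nM TRH challenge.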

Experiment [17] can be described thus: qHTS assay to identify small molecule agonists of the TGF-beta/Smad signaling pathway - cell viability counter screen (AID 1346829). Further: top concentration of the series differs between compounds; nearly all actives have a fitted effect of over 45% in size. Put shortly:
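Tox21 qHTS format: SBE-bla HEK 293T cells treated with DMSO-dissolved compounds for 5 hr; CellTiter-Glo luminescence after 30 min at room temperature.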

For experiment [18], the target named is Estrogen receptor (Homo sapiens) (UniProt P03372). In words: qHTS assay to identify small molecule agonists of the estrogen receptor alpha (ER-alpha) signaling pathway in the presence of an antagonist (AID 1259383; calls by dose curve; further: top concentration of the series differs between compounds; nearly all actives have a fitted effect of over 15% in size). Put shortly: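 VM7Luc4E2, endog. ER-alpha + 4×ERE-luc; charcoal-stripped FBS, phenol red-free, 5 d; 24hr plating; +10.0nM ICI-182,780 (final); cpds 15 conc, 22hr, 37C/5% CO2; ONE-Glo luminescence.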

Results filed as inconclusive are left out. The source made the active and inactive calls. Unless noted, the call rests on the fitted dose curve; in most records, active means well fitted curve in the direction sought with a large enough effect in the repeat runs; inconclusive means weak or mixed curves; inactive means no such curve, though single readings can be large; an effect the other way counts as inactive or inconclusive.

Chain of Thyrotropin receptor (Homo sapiens) (P16473 whole entry, looked up): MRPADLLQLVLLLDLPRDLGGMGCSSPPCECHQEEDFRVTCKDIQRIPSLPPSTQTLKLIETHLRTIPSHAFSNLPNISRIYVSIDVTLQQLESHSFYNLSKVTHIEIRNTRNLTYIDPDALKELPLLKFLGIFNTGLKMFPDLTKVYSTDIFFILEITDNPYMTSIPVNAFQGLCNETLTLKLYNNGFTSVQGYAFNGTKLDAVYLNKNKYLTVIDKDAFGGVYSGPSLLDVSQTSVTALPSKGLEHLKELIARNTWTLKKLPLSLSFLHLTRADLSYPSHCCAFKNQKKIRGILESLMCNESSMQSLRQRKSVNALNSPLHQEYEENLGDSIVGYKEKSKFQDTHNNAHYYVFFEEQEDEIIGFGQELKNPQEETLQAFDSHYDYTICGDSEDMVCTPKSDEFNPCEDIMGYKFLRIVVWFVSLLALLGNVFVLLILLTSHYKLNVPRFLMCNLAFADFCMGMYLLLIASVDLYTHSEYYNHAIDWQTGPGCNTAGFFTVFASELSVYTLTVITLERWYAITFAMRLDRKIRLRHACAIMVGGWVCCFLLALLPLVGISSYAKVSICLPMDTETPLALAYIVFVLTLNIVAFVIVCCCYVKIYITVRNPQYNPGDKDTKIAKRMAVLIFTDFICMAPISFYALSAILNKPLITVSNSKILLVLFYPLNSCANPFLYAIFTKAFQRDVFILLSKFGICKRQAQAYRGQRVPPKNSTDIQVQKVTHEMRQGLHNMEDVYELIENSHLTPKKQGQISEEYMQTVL
Chain of Estrogen receptor beta (Homo sapiens) (Q92731 whole entry, looked up): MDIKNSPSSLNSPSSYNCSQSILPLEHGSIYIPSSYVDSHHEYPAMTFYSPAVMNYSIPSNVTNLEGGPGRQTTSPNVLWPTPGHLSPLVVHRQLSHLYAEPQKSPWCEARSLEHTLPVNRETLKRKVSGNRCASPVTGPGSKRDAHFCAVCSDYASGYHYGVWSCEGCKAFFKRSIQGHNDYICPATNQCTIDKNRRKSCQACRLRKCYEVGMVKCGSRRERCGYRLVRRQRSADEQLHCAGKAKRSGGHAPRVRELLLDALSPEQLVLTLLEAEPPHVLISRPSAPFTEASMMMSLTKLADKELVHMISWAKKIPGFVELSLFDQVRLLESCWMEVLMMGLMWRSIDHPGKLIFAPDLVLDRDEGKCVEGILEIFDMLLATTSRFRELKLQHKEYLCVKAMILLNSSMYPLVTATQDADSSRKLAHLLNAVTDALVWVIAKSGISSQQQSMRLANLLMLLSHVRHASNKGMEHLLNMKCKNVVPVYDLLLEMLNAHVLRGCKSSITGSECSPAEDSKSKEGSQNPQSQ
Chain of Thyrotropin-releasing hormone receptor (Homo sapiens) (P34981 whole entry, looked up): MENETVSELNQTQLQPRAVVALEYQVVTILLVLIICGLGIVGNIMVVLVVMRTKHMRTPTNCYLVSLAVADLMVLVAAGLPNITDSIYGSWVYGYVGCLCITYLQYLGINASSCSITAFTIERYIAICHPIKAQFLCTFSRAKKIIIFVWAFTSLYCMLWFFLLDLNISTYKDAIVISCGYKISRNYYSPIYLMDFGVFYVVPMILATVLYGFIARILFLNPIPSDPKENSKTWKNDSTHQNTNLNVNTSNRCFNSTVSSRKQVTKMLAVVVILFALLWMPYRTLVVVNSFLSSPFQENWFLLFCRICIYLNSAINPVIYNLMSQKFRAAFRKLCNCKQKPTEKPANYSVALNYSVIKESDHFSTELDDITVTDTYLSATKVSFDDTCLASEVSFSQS
Chain of Estrogen receptor (Homo sapiens) (P03372 whole entry, looked up): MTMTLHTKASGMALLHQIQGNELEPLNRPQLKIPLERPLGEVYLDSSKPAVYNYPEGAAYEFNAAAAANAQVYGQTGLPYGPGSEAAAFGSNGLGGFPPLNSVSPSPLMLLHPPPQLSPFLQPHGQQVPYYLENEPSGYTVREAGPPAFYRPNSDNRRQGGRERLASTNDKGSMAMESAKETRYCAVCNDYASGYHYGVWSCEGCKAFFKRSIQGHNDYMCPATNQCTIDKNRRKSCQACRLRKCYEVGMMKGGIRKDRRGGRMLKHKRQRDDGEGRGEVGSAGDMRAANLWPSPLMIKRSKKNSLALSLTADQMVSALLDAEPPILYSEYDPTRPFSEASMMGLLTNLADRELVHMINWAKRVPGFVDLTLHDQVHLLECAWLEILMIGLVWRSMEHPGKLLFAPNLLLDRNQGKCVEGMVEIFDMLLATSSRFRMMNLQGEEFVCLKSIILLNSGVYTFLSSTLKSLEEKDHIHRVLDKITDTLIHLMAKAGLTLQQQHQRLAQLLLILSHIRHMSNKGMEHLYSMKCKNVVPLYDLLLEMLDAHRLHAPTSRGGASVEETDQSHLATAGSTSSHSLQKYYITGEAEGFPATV
Chain of Progesterone receptor (Homo sapiens) (P06401 whole entry, looked up): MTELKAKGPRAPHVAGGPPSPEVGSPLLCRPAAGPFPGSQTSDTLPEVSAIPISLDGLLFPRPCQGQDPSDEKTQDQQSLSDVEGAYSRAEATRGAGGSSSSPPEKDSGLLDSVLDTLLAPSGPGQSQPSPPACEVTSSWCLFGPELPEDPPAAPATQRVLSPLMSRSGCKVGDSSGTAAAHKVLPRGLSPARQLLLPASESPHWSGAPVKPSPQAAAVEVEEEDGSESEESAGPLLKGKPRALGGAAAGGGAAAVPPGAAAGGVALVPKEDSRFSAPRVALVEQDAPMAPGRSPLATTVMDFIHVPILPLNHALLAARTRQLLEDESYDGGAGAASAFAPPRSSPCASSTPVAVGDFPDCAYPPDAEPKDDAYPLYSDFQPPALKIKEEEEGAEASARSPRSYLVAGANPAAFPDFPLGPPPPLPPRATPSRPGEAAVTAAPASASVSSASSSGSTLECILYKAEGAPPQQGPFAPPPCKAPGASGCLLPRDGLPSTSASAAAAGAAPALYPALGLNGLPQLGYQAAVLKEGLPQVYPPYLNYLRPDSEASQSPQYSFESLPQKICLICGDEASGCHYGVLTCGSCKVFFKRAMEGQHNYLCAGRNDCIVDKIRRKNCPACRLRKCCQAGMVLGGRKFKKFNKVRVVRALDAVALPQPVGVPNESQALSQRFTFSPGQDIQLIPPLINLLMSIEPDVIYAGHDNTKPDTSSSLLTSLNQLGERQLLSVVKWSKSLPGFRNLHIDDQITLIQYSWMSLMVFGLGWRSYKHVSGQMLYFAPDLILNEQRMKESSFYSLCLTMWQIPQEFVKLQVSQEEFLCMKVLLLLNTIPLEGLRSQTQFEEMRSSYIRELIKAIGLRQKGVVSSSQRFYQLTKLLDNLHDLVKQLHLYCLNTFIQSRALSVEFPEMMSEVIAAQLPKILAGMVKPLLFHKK

Consider `CCCCCCCCNC`, for which the Potency result in experiment [1], in experiment [2], in experiment [3], in experiment [4], in experiment [5] and in experiment [6] was “inactive” throughout. In addition, the Potency entry in experiment [8], in [9], in experiment [10], in experiment [11], in experiment [12] and in experiment [13] was “inactive” each time. Also, the call in experiment [7], in experiment [14], in [15] and in experiment [16] was inactive.
For the molecule `Clc1ccccc1-c1nc(-c2ccncc2)no1`, the Potency result in [1], in experiment [4], in experiment [5], in [6], in experiment [8] and in experiment [9] was “inactive” each time. Also, the Potency entry in experiment [10] is “inactive”. Further, the result in [7], in experiment [14], in experiment [17], in [15] and in experiment [16] was inactive. Further, the Potency in [11] was 26.6 µM (active).
In the case of `C1=COCCC1`, the Potency entry in [1], in experiment [6], in [18], in experiment [9], in experiment [10] and in experiment [11] was “inactive” throughout. Also, the Potency entry in experiment [12] was “inactive”. The molecule was classed as inactive in experiment [14], in experiment [17], in experiment [15] and in [16].
In the case of `O=C(NC1CCN(CCc2c[nH]c3ccccc23)CC1)c1ccccc1`, the Potency entry in experiment [2], in experiment [3], in experiment [6], in [8], in experiment [10] and in experiment [11] was “inactive” in each case. Moreover, the Potency entry in [12] and in experiment [13] was “inactive” throughout. The outcome in [7], in experiment [14], in [17], in [15] and in [16] was inactive.
In the case of `CCC(=O)O[C@@H]1C[C@H]2CC[C@]1(C)C2(C)C`, the Potency entry in experiment [1], in experiment [2], in experiment [3], in experiment [4], in experiment [5] and in experiment [6] was “inactive” each time. Also, the Potency entry in experiment [9], in experiment [10], in experiment [11], in experiment [12] and in [13] was “inactive” each time. The result in experiment [17], in [15] and in experiment [16] was inactive.
`C=CCCC`: the Potency result in experiment [2], in experiment [3], in [4], in experiment [5], in experiment [6] and in experiment [18] was “inactive” each time. The Potency result in [9], in experiment [10], in [11] and in experiment [13] was “inactive” each time. The molecule was called inactive in experiment [14], in experiment [15] and in [16].
In the case of `CCn1nc(Cc2ccccc2)cc1C1CCN(C[C@H]2C[C@H](N(C)[C@@H](C(=O)O)C(C)C)C[C@@H]2c2cccc(F)c2)CC1`, the Potency result in [2], in experiment [4], in [6], in experiment [18], in [8] and in experiment [9] was “inactive” in each case. In addition, the Potency entry in experiment [12] was “inactive”. The molecule was classed as inactive in experiment [7], in experiment [17] and in [16].
Consider `CC(=O)S[C@H](C(=O)N[C@H]1Cc2ccccc2[C@H]2CCC[C@@H](C(=O)O)N2C1=O)C(C)C`, for which the Potency entry in experiment [1], in experiment [6], in [8], in [9], in experiment [10] and in experiment [12] was “inactive” in each case. Besides, the Potency result in experiment [13] was “inactive”. Besides, the call in [7], in [14], in experiment [17], in [15] and in experiment [16] was inactive.
In the case of `CC(O)CN` (configuration not stated), the Potency result in experiment [2], in experiment [3], in experiment [4], in [5], in experiment [6] and in experiment [18] was “inactive” in each case. The Potency entry in experiment [8], in experiment [9], in experiment [10], in experiment [11], in [12] and in experiment [13] was “inactive” in each case. Further, the result in [14], in experiment [15] and in experiment [16] was inactive.
